Data from the antibiotic and cytotoxicity screens of Wong et al. (2023).
Among all 39,000 compounds or so, about 3,300 (8.5%) were called active. Many of the other results were omitted from the sample, so actives are more common in it than they were.

system: HepG2; test: cytotoxicity call (relative viability < 0.9); settings: 10 µM

| SMILES | cytotoxicity call |
| --- | --- |
| C[C@H](CO)N1C[C@H](C)[C@H](CN(C)Cc2ccc(-c3ccccc3)cc2)Oc2c(NS(=O)(=O)c3ccccc3)cccc2C1=O | inactive |
| C[C@H]1CN([C@@H](C)CO)C(=O)Cc2cc(NS(=O)(=O)c3ccc(F)cc3)ccc2O[C@H]1CN(C)Cc1ccc(Oc2ccccc2)cc1 | active |
| C[C@@H]1CCCCO[C@@H](CN(C)CC2CCCCC2)[C@@H](C)CN([C@H](C)CO)C(=O)c2cc(NC(=O)Nc3cccc4ccccc34)ccc2O1 | active |
| COCC#Cc1cnc2c(c1)C(=O)N([C@H](C)CO)C[C@H](C)[C@@H](CN(C)C(=O)c1cnccn1)O2 | inactive |
| COc1ccc(NC(=O)Nc2ccc3c(c2)C(=O)N([C@@H](C)CO)C[C@@H](C)[C@H](CN(C)S(=O)(=O)c2c(C)noc2C)OCCCC[C@@H](C)O3)cc1 | inactive |
| CC(C)NC(=O)Nc1ccc2c(c1)C(=O)N([C@@H](C)CO)C[C@@H](C)[C@H](CN(C)C(=O)Nc1ccc(F)cc1)OCCCC[C@@H](C)O2 | inactive |
| Cc1cc(OCc2nnc(SC3CCCC3)n2-c2cccnc2)ccc1-c1ccc(S(C)(=O)=O)cc1 | active |
| O=C(C[C@H]1CC[C@H]2[C@@H](COC[C@H](O)CN2S(=O)(=O)c2cccc(Cl)c2)O1)N1CCOCC1 | inactive |
| COc1ccc(NC(=O)Nc2ccc3c(c2)C(=O)N([C@H](C)CO)C[C@H](C)[C@H](CN(C)C(=O)Cc2ccccc2)OCCCC[C@@H](C)O3)cc1 | inactive |
| C[C@@H]1CCCCO[C@H](CN(C)C(=O)Nc2ccccc2)[C@@H](C)CN([C@H](C)CO)C(=O)c2cc(NC(=O)CCC(F)(F)F)ccc2O1 | inactive |
| COc1ccc2c3c([nH]c2c1)[C@H](CO)N(C[C@]13CCN(CC1)Cc1ccc(cc1)F)C(=O)Nc1ccc(cc1)F | active |
| COCC#Cc1ccc2c(c1)O[C@@H](CN(C)C(=O)CN(C)C)[C@H](C)CN([C@H](C)CO)S2(=O)=O | inactive |
| C[C@@H]1CCCCO[C@@H](CN(C)Cc2ccc(C(F)(F)F)cc2)[C@H](C)CN([C@H](C)CO)C(=O)c2cc(NC(=O)Nc3ccc(F)cc3)ccc2O1 | inactive |
| C[C@@H]1CCCCO[C@@H](CN(C)CC2CCCCC2)[C@H](C)CN([C@H](C)CO)C(=O)c2cc(NC(=O)Cc3ccccc3)ccc2O1 | inactive |
| CCCNC(=O)C[C@@H]1CC[C@H]2[C@@H](COC[C@@H](O)CN2S(=O)(=O)c2ccc(Oc3ccccc3)cc2)O1 | inactive |
| CC(C)NC(=O)Nc1ccc2c(c1)C(=O)N([C@H](C)CO)C[C@@H](C)[C@@H](CN(C)S(=O)(=O)c1ccc(Cl)cc1)O2 | inactive |
| COc1ccccc1NC(=O)N(C)C[C@@H]1OCc2ccccc2-c2c(n(C)c3ccccc23)C(=O)N([C@H](C)CO)C[C@H]1C | inactive |
| O=C(C[C@@H]1C=C[C@H](NS(=O)(=O)c2ccccc2F)[C@@H](CO)O1)NCCCN1CCOCC1 | inactive |
| COc1ccc(CN(C)C[C@H]2OCCCC[C@@H](C)Oc3ccc(NC(=O)Nc4ccc(C(F)(F)F)cc4)cc3C(=O)N([C@H](C)CO)C[C@@H]2C)cc1 | active |
| C/C=C/c1cccc(-c2nc(C(=O)NCc3ccc(OC)cc3)cc3c2[C@@H](CCO)N([S@](=O)C(C)(C)C)C3)c1 | inactive |
| O=C(CN1CCOCC1)N[C@H]1CC[C@@H](CCNC(=O)Nc2cc(F)ccc2F)O[C@H]1CO | inactive |
| COc1ccc(CN(C)C[C@H]2OCCCC[C@@H](C)Oc3ccc(NC(=O)Nc4ccc(F)cc4)cc3C(=O)N([C@H](C)CO)C[C@@H]2C)cc1 | inactive |

| SMILES | cytotoxicity call |
| --- | --- |
| CC(C)NC(=O)Nc1ccc2c(c1)CC(=O)N([C@H](C)CO)C[C@H](C)[C@@H](CN(C)S(=O)(=O)c1ccc(Cl)cc1)O2 | inactive |
| C[C@@H]1CCCCO[C@H](CN(C)Cc2ccc(Cl)c(Cl)c2)[C@@H](C)CN([C@@H](C)CO)C(=O)c2cc(NC(=O)Nc3ccccc3)ccc2O1 | inactive |
| C[C@H]1CN([C@@H](C)CO)C(=O)Cc2cc(NC(=O)CCCN(C)C)ccc2O[C@H]1CN(C)Cc1ccc(Oc2ccccc2)cc1 | inactive |
| Cc1ccc(S(=O)(=O)N(C)C[C@H]2Oc3cc(C#Cc4ccccc4)ccc3S(=O)(=O)N([C@H](C)CO)C[C@@H]2C)cc1 | inactive |
| C[C@@H]1CN([C@@H](C)CO)C(=O)c2cc(NC(=O)Nc3cccc4ccccc34)ccc2O[C@H]1CN(C)Cc1ccc2c(c1)OCO2 | inactive |
| C[C@H](CO)N1C[C@H](C)[C@H](CN(C)C(=O)Nc2ccc3c(c2)OCO3)Oc2c(NC(=O)c3ccncc3)cccc2C1=O | inactive |
| Cc1ccc(S(=O)(=O)Nc2ccc3c(c2)C(=O)N([C@@H](C)CO)C[C@H](C)[C@@H](CN(C)C(=O)Cc2ccccc2)OCCCC[C@@H](C)O3)cc1 | active |
| CN(C)C(=O)c1ccc(-c2cccc(-c3nc(C(=O)NC4CCC4)cc4c3[C@H](CCO)N([S@@](=O)C(C)(C)C)C4)c2)cc1 | inactive |
| COc1ccc(COCC23Oc4ccccc4[C@H]([C@H]2CO)n2c(c4c(c(C(C)=O)c2=O)C(=O)N(C)C4=O)N3C)cc1 | inactive |
| C[C@@H]1CN([C@H](C)CO)C(=O)c2cc(NC(=O)Nc3cccc4ccccc34)ccc2O[C@H]1CN(C)Cc1ccncc1 | inactive |
| C[C@@H]1CN([C@H](C)CO)C(=O)Cc2cc(NC(=O)Nc3ccc4c(c3)OCO4)ccc2O[C@H]1CN(C)Cc1ccc(C(=O)Nc2ccccc2N)cc1 | inactive |
| C[C@H]1CN([C@@H](C)CO)S(=O)(=O)c2ccc(-c3ccc(C(=O)N(C)C)cc3)cc2O[C@@H]1CN(C)C(=O)C1CCC1 | inactive |
| C[C@@H]1CN([C@@H](C)CO)C(=O)c2cc(C#CCN(C)C)cnc2O[C@@H]1CN(C)C(=O)Nc1cc(F)ccc1F | inactive |
| Nc1ncnc2c1ncn2CCN1CCOCC1 | inactive |
| CC(=O)O[C@H]1C[C@](C)(O)C2=C[C@@H](O)[C@@](C)(O)[C@@H]2[C@H]2OC(=O)[C@@H](C)[C@@H]21 | inactive |
| COc1ccc(NC(=O)N(C)C[C@@H]2Oc3ccc(NS(=O)(=O)c4c(C)noc4C)cc3C(=O)N([C@@H](C)CO)C[C@H]2C)cc1 | inactive |
| C[C@@H]1CN([C@@H](C)CO)C(=O)c2cccc(NC(=O)Nc3cccc4ccccc34)c2O[C@H]1CN(C)S(=O)(=O)c1cccs1 | inactive |
| COCCOC(=O)N1C(=O)[C@@]2(c3cc(C#CC4=CCCCC4)ccc31)[C@H](C(=O)NC[C@H](O)c1ccccc1)[C@H]1C(=O)O[C@H](c3ccccc3)[C@H](c3ccccc3)N1[C@@H]2c1ccc(O)cc1 | inactive |
| C[C@@H]1CN([C@H](C)CO)C(=O)c2cc(NC(=O)NC3CCCCC3)ccc2O[C@@H](C)CCCCO[C@@H]1CN(C)C(=O)NC1CCCCC1 | inactive |
| CN(C)CCC(c1ccc(Br)cc1)c1ccccn1.O=C(O)C=CC(=O)O (stereo not given) | active |
| CCN1CCN(c2ccc(Nc3cc(N(C)C(=O)Nc4c(Cl)c(OC)cc(OC)c4Cl)ncn3)cc2)CC1 | active |
| C[C@H](CO)N1C[C@H](C)[C@H](CN(C)Cc2ccc(-c3ccccc3)cc2)Oc2ccc(NS(=O)(=O)c3ccc(Cl)cc3)cc2CC1=O | inactive |

| SMILES | cytotoxicity call |
| --- | --- |
| Cc1ccc(S(=O)(=O)N2C[C@H](O)COC[C@@H]3O[C@@H](CC(=O)N[C@@H]4CCN(Cc5ccccc5)C4)CC[C@H]32)cc1 | inactive |
| O=C(C[C@@H]1C[C@H]2c3cc(NC(=O)c4ccc5c(c4)OCO5)ccc3O[C@H]2[C@H](CO)O1)NCCN1CCCCC1 | inactive |
| O=C(C[C@@H]1C[C@@H]2c3cc(NC(=O)C4CCOCC4)ccc3O[C@@H]2[C@@H](CO)O1)NCc1cc(F)ccc1F | inactive |
| O=C(C[C@@H]1CC[C@@H]2[C@H](COC[C@@H](O)CN2Cc2cc(F)ccc2F)O1)N[C@@H]1CCN(Cc2ccccc2)C1 | inactive |
| C[C@@H]1CCCCO[C@@H](CN(C)CC2CCCCC2)[C@@H](C)CN([C@H](C)CO)C(=O)c2cc(NC(=O)CCCN(C)C)ccc2O1 | inactive |
| C[C@@H]1CN([C@@H](C)CO)C(=O)c2c(c3ccccc3n2C)-c2ccccc2CO[C@H]1CN(C)S(C)(=O)=O | inactive |
| NCc1csc2c1CCCC2 | inactive |
| CCC(CCC(C)C1CCC2C3CCC4CC(O)CCC4(C)C3CCC12C)C(C)C (stereo not given) | inactive |
| C[C@@H]1CN([C@@H](C)CO)C(=O)c2c(c3ccccc3n2C)-c2ccccc2CO[C@H]1CN(C)C(=O)Nc1ccc(-c2ccccc2)cc1 | inactive |
| CCS(=O)(=O)Nc1ccc2c(c1)C(=O)N(C)[C@@H]1CC[C@@H](CC(=O)NCc3ccc(OC)cc3)O[C@H]1CO2 | inactive |
| C[C@@H]1CN([C@H](C)CO)C(=O)Cc2cc(NC(=O)Nc3ccc(F)cc3)ccc2O[C@H]1CN(C)CC1CCCCC1 | active |
| CC(C)NC(=O)N[C@@H]1C=C[C@@H](CC(=O)NCCN2CCCC2)O[C@H]1CO | inactive |
| C[C@@H]1CN([C@@H](C)CO)C(=O)c2cc(NC(=O)Nc3ccc4c(c3)OCO4)ccc2O[C@@H](C)CCCCO[C@H]1CN(C)CC1CCCCC1 | active |
| C[C@H](CO)N1C[C@H](C)[C@@H](CN(C)C(=O)Nc2ccc3c(c2)OCO3)Oc2ncc(-c3cccnc3)cc2C1=O | inactive |
| C[C@@H]1CN([C@@H](C)CO)C(=O)c2cc(NC(=O)C3CCCCC3)ccc2O[C@@H](C)CCCCO[C@@H]1CN(C)Cc1ccccc1 | inactive |
| C[C@H]1CN([C@@H](C)CO)C(=O)c2cc(NC(=O)CCCN(C)C)ccc2O[C@H]1CN(C)Cc1ccc(Oc2ccccc2)cc1 | active |
| CCOC(=O)CCCCCC(=O)Nc1ccc2c(c1)C(=O)N([C@H](C)CO)C[C@@H](C)[C@@H](CN(C)S(=O)(=O)c1ccc(C)cc1)OCCCC[C@H](C)O2 | inactive |
| COc1ccc(S(=O)(=O)N(C)C[C@H]2Oc3c(NC(=O)c4ccncc4)cccc3C(=O)N([C@H](C)CO)C[C@@H]2C)cc1 | inactive |
| Cc1ccc(S(=O)(=O)N(C)C[C@@H]2Oc3ncc(C#CCN(C)C)cc3C(=O)N([C@H](C)CO)C[C@@H]2C)cc1 | inactive |
| C[C@H]1CN([C@@H](C)CO)C(=O)Cc2cc(NS(C)(=O)=O)ccc2O[C@@H]1CN(C)C(=O)Nc1ccccc1 | inactive |
| C[C@H]1CN([C@@H](C)CO)C(=O)c2cccc(NC(=O)C3CCCCC3)c2O[C@@H]1CN(C)Cc1ccc(Cl)c(Cl)c1 | active |
